Efflux pump mplx: inhibitors of Candida antifungal efflux pumps expressed in yeast. S. cerevisiae Candida pump triplex, Nile Red efflux. inhibition, % at 10 µM. 330,000 tested, 0.44% active;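 active = plate passing quality check with inhibition over a set limit, or well fluorescence over plate mean plus 4 SD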;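 note: Nile Red retained in pooled yeast measured as flow cytometry median fluorescence; 0% = buffer negative control and 100% = Enniatin B positive control; higher means more Nile Red kept so more efflux inhibition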
eIF4H inh: inhibitors of RNA binding by human eIF4H; 290,000 tested, 0.94% active; AID 2012; Q15056; eIF4H fluorescence polarization binding assay; inhibition, % at 35 µM;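 note: calls also rest on retests at 20 µM and on dose response follow-up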
UBC9 SUMO inh: SUMOylation inhibition; P63279; HTRF SUMOylation assay, SAE1/SAE2 + UBC9, in vitro; inhibition, % at 35 µM; 290,000 tested, 0.36% active; in the data active = inhibition above about 50%, passing the limit was not always enough; inconclusive = no clear call, values can overlap the other calls
Target sequence (P63279 whole entry, looked up): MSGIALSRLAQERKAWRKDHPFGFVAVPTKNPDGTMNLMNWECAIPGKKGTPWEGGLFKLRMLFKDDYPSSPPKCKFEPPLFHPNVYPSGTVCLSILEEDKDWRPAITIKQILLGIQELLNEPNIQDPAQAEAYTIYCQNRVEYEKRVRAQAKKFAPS
PABP polyA inh: PABP-poly(A) binding inhibition; P11940; PABP-poly(A) RNA binding, fluorescence polarization; inhibition, % at 35 µM; 290,000 tested, 1% active; AID 2014;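 note: calls also rest on retests at 20 µM and on dose response follow-up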
ALR H2O2 inh: human ALR oxidase inhibition via reduced H2O2 | P55789 | purified ALR, DTT oxidation, H2O2 HRP-luminol luminescence | inhibition, % (test concentration not listed) | 290,000 tested, 3.8% active | AID 485317;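 active = mean replicate inhibition above about 79%, with every replicate also reaching it, limit read from the data; inconclusive = only one of the two criteria met; inactive = mean below limit and not every replicate reaching it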
Target sequence (P55789 whole entry, looked up): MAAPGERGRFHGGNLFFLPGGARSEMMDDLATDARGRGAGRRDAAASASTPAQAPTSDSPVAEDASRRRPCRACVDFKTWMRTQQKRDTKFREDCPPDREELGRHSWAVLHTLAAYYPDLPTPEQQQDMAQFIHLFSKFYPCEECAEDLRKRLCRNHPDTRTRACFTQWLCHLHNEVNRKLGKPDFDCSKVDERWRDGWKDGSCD
MLLE-PAM2 inh: blocks PAM2 peptide binding to the PABP1 MLLE domain. inhibition, % at 20 µM. GST-MLLE / FITC-PAM2 fluorescence polarization. 360,000 tested, 0.36% active; in the data active = inhibition above about 35%, passing the limit was not always enough;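 note: plate controls were DMSO wells with GST-MLLE for no effect and wells lacking GST-MLLE protein for full effect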
Active calls of the source: *; ? = inconclusive; . = not tested or not shown; + = active, no number. Only some compounds are listed: those with a hit (about 4.7% of all), similar ones and a draw of the others. Unless noted, the rule behind the calls is not given here.

SMILES	Efflux pump mplx	eIF4H inh	UBC9 SUMO inh	PABP polyA inh	ALR H2O2 inh	MLLE-PAM2 inh
COc1ccc(C(=O)NCC(=O)OCC(=O)Nc2ncc(Cl)cc2Cl)cc1[N+](=O)[O-]	0.1	.	.	.	.	8.6
CC(C)CN(C(=O)c1ccc(Br)o1)C1CCS(=O)(=O)C1 (stereo not given)	0.1	.	.	.	1.2	7.3
O=c1c2ccccc2nnn1Cc1cccc2ccccc12	-0.1	-6.1	8.6	5.3	-0.5	17.4
O=C(c1cc(-c2ccc(O)cc2)on1)N1CCN(c2ccccc2)CC1	-0.1	10.6	-4.5	-2.4	81.3*	7.5
O=[N+]([O-])c1ccc(-c2cn(-c3ccccc3F)c(=S)[nH]2)cc1	-0.1	37.6	2.5	-14.0	83.7*	-33.1
Nn1c(SCc2cn3cc(Cl)ccc3n2)nnc1-c1ccncc1	-0.1	-4.7	4.4	-0.1	97.6*	27.6
COc1ccc(C(=O)NC(=S)N2CCCc3ccccc32)cc1OC	0.0	7.1	22.7	5.8	10.7	41.1*
CCOc1ccc(CCNC(=O)Cn2nc(C)c3c(C)n(-c4ccccc4)nc3c2=O)cc1OCC	0.1	-10.0	11.1	5.7	.	2.2
CCCCNC(=O)C1(C)CCCCN1Cc1ccc2ccccc2c1 (stereo not given)	.	.	.	.	.	3.9
COc1ccc(-c2nc(CN3CCCC(C(=O)NC4CCCC4)C3)c(C)o2)cc1 (stereo not given)	0.1	-8.8	18.3	-1.3	-15.4	-6.6
O=C(Cn1nnc(-c2ccccc2F)n1)Nc1ccc2c(c1)OCCO2	-0.2	-1.3	3.7	-1.8	-0.8	1.9
COc1ccc(C2=CSC3=NNC4(CCCCC4)NN23)cc1	0.2	-23.7	6.1	6.5	98.1*	-4.1
CCn1c(C)nc2cc(S(=O)(=O)Nc3ccc(C)cc3)ccc21	-0.1	7.9	-2.6	50.8*	-13.0	-139.3
COc1ccc2[nH]c3c(NCc4ccco4)ncnc3c2c1	-0.1	0.9	29.4	2.3	97.7*	.
O=C(Nc1ccc(N2CCOCC2)cc1N1CCOCC1)c1ccc(F)cc1	0.2	.	.	.	41.6	-4.0
O=C(O)C1OCC2(CO1)COC(C(=O)O)OC2 (stereo not given)	.	.	.	.	.	14.8
C[n+]1ccccc1/C=C/c1ccc(F)c(F)c1	-0.1	.	5.4	.	-8.0	-124.7
O=C(O)c1ccc(Cl)c(NC(=S)NC(=O)c2ccccc2[N+](=O)[O-])c1	-0.1	-1.2	10.6	4.8	7.8	46.8*
CCC(C)(C)n1nnnc1C(c1cc2ccc(OC)cc2[nH]c1=O)N1CCc2ccccc2C1 (stereo not given)	0.6	-0.2	13.9	11.6	-8.3	71.5*
C/C(=N/NC(=O)CNC(=O)c1cccnc1)c1cccc([N+](=O)[O-])c1	0.0	3.8	4.8	2.9	0.0	9.1
O=C1CC(c2ccccc2)c2cc(O)ccc2O1 (stereo not given)	0.0	4.5	-25.1	8.3	61.6	10.0
COc1ccc(-c2nc(CS(=O)(=O)CC(=O)NCc3ccc(F)cc3)c(C)o2)cc1	-0.1	3.8	2.4	-1.3	-1.3	3.4
Cc1ccc(Nc2ccc(C(=O)O)cc2N)cc1	-0.1	-5.0	17.9	3.8	99.2*	.
CCNC(=S)NNc1ccccc1	-0.1	4.8	0.6	5.1	63.6	-37.7
O=C(COc1ccc(/C=N/NC(=O)c2ccccc2O)cc1)Nc1ccccc1	-0.1	61.2	45.9	+	.	9.4
SMILES	Efflux pump mplx	eIF4H inh	UBC9 SUMO inh	PABP polyA inh	ALR H2O2 inh	MLLE-PAM2 inh
Cc1ccc(NS(=O)(=O)c2cccc(C(=O)Nc3cccnc3)c2)c(C)c1	-0.1	.	.	.	0.6	4.9
CCN(CC)S(=O)(=O)c1ccc(NC2c3ccccc3C(=O)N2CCN2CCOCC2)cc1 (stereo not given)	-0.1	-10.0	21.8	-8.0	-5.1	8.4
COc1c(C)cc(C(=O)C2CCCN(C(=O)CCCn3cncn3)C2)cc1C (stereo not given)	-0.1	-5.1	5.6	11.2	0.0	8.2
O=C(CSc1nc(Cc2ccccc2)nc2ccccc12)c1ccc2c(c1)OCCO2	0.0	0.8	-8.9	13.4	99.0*	33.0
CCCN1C(=O)c2cc(C(=O)NC3CCCCCC3)ccc2C1O (stereo not given)	-0.1	-0.9	-1.9	-9.0	96.3*	-10.9
O=C(CSc1nc2cc(Cl)ccc2o1)N1CCOCC1	0.0	-3.3	10.7	-5.4	10.1	-5.1
Cc1cccc(N=C(NO)c2nonc2N)c1	-0.1	4.2	9.1	7.3	88.8*	-2.5
c1ccc(-c2cc(N3CCOCC3)nc(-c3ccccc3)n2)cc1	0.0	7.0	12.4	-3.1	-3.3	-5.0
O=C(CNC(=O)C12CC3CC(CC(C3)C1)C2)NC1=NCCS1	0.0	-5.3	3.3	4.0	-2.6	44.8*
COc1ccccc1C(NC(C)=O)c1c(O)ccc2ccc(O)cc12 (stereo not given)	-0.1	.	.	.	94.5*	19.2
C/C(=N\OCC(=O)Nc1ccc2c(c1)OCCO2)c1ccc2c(c1)OCCO2	0.0	-4.9	3.1	5.1	1.1	2.9
CCOC(=O)C1CCN(Cc2oc(CO)cc(=O)c2O)CC1	0.1	-1.6	11.6	-5.0	90.8*	-2.6
COc1ccc(-n2nc(C(=O)NCc3ccco3)c3ccccc3c2=O)cc1	-0.1	-9.8	6.2	0.6	-2.0	-3.8
C=CCn1c(CSCc2ccc(Cl)cc2Cl)nnc1SCC(=O)Nc1ccc(C(=O)O)cc1	-0.1	3.5	-6.4	17.0	8.4	-24.5
O=C(Cn1ccc(NC(=O)OCc2ccccc2)nc1=O)NCc1ccc2c(c1)OCO2	-0.1	.	.	.	1.7	2.2
Cc1ccccc1Nc1c(-c2ccccn2)nc2ccccn12	-0.1	10.8	-27.7	-9.3	98.7*	-4.2
Cc1ccc2c(C)c(C(=O)N(Cc3ccc(F)cc3)C3CCS(=O)(=O)C3)oc2c1 (stereo not given)	0.4	0.4	-2.9	-1.4	-4.9	-0.7
CCOC(=O)CSc1nc2c(sc(=S)n2-c2ccccc2OC)c(=O)n1-c1ccccc1OC	0.2	4.1	-0.3	12.3	-4.0	-10.2
COc1cc(/C=N\N=C2/SC(CC(=O)O)C(=O)N2c2ccc(O)cc2)ccc1O (stereo not given)	-0.1	6.0	12.8	-2.1	99.5*	-61.5
Clc1ccccc1N/N=C/c1ccc2c(c1)OCO2	-0.4	-9.0	-3.6	8.8	99.0*	8.9
CCN(CC)c1ccc(NC(=O)CN2C(=O)CC(C)(C)S(=O)(=O)c3ccccc32)c(C)c1	0.1	-2.7	-5.5	16.1	99.4*	10.4
CC(C)NC(=S)N/N=C/c1ccc(N2CCOCC2)cc1	0.1	2.0	-20.6	5.4	98.8*	-5.9
CCc1nc2ccc(C(=O)N(C)C(C)C)cn2c1N(CCC(C)C)CCN(C)C	.	.	.	.	.	16.1
CC(C)(C)C1CCc2c(sc(NC(=O)C3CC=CCC3C(=O)O)c2C#N)C1 (stereo not given)	0.0	9.2	12.9	7.9	96.9*	-7.7
Nc1ncnc2c1ncn2[C@@H]1O[C@H](C(=O)N2CCN(c3ccc(Cl)cn3)CC2)[C@@H](O)[C@H]1O	.	.	.	.	.	-5.2

Screening data from PubChem.
